Compound activity: PubChem, National Center for Advancing Translational Sciences (NCATS)
PNC inhibitor: inhibitors of perinucleolar compartment assembly | PC3M PTB-GFP, PNC prevalence imaging, 16 h; hits give low values | activity change (PNC), negative = inhibition, % at 10 µM | actives 3.1% (n = 140,000) | AID 2417;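 active = readout at or below -70, meaning at least 70% loss of cells showing the perinucleolar compartment, a nuclear body marking cancer cells; inconclusive = readout between -30 and a set limit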
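PC3M cells stably expressing PTB-GFP, 750–1000 cells/well, treated 16 h at 37 °C with compound (23 nl of library stock), in duplicate. After paraformaldehyde fixation and Hoechst stain, imaged at 20x; PNC prevalence scored by image analysis.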
HPGD inh: blocks human HPGD enzyme activity; purified HPGD, NADH fluorescence kinetic, PGE2 substrate; Potency, µM, hits mostly inhibitors; actives 4.3% (n = 150,000); AID 894
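NADH formation kinetics: reaction with 30 uM PGE2 and 1 mM NAD+ (final), 20 nM enzyme, Tris-HCl pH 8 with Tween 20, after 15 min compound preincubation at room temperature. Fluorescence change, last versus first of five reads.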
ALDH1A1 inh: blocks purified human ALDH1A1 activity; Purified ALDH1A1, NADH fluorescence, propionaldehyde substrate; Potency, µM (series often up to 75.3 µM), most hits filed as inhibitors; actives 7.3% (n = 220,000); AID 1030
Target sequence (P00352 whole entry, looked up): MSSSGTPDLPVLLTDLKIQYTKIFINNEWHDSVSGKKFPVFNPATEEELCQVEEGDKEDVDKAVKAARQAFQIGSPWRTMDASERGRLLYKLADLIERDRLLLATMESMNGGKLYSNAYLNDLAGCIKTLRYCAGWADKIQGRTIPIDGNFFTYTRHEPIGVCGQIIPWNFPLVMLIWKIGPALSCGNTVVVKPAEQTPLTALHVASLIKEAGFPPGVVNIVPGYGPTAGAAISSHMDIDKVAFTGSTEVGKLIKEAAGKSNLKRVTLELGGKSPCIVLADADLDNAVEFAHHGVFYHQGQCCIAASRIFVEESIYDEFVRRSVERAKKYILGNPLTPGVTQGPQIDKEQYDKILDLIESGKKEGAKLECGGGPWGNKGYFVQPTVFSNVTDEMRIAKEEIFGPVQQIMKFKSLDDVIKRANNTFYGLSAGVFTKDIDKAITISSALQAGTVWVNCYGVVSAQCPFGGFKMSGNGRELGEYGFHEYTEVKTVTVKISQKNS
Of the large screens only hits and unclear results are named; the others gave an inactive call. Sampled rows, rich in hits. Any-hit rate of the full collection: about 11%. Unless noted, calls follow the shape of the dose curve; as a rule, active = well fitted inhibition curve with a large enough effect (not every such curve was filed as active); inconclusive = small, poorly fitted or top-dose-only effect, or another doubt; inactive = no such curve, though single readings can be large or run the other way.

NC1=NC(c2cccc(O)c2)n2c(nc3ccccc32)N1 (centres undefined)	none
Cc1ccc(CN(C)C(=O)c2ccccc2Oc2ccccc2)o1	PNC inhibitor inconclusive, HPGD inh 22µM, ALDH1A1 inh 10µM
COC(=O)C1=C(C(=O)OC)C(c2cc(Br)ccc2O)c2sc(=O)[nH]c2S1 (centres undefined)	ALDH1A1 inh inconclusive
Cc1nn2c(=O)cc(COC(=O)c3ccc(S(=O)(=O)N4CCCCC4)cc3)nc2s1	none
COC(=O)c1ccc(C#CC(NP(=O)(c2ccccc2)c2ccccc2)c2ccccc2)cc1 (centres undefined)	HPGD inh 25µM, ALDH1A1 inh inconclusive (no result: PNC inhibitor)
COC(=O)c1cnn2c1C(=O)N(Cc1cccs1)CC2	none (no result: PNC inhibitor, HPGD inh)
CCN1CCN(C(=S)NC(C)c2ccccc2)CC1 (centres undefined)	ALDH1A1 inh 18.9µM
CCSc1nc2c(c(=O)[nH]c(=O)n2C)n1CC(O)COc1ccccc1 (centres undefined)	none (no result: PNC inhibitor, HPGD inh)
O=C(O/N=C(\c1ccccc1)c1ccccn1)c1ccc(Cl)c(Cl)c1	PNC inhibitor -107, ALDH1A1 inh inconclusive
Cc1ccc(S(=O)(=O)NC2=NCCC2)cc1	none
Cc1ccc(S(=O)(=O)N2CC3CCCC2C3)cc1 (centres undefined)	none (no result: PNC inhibitor, HPGD inh)
CCC(CC)NCc1ccc2c(c1)c1ccccc1n2CC	ALDH1A1 inh 20µM (no result: PNC inhibitor, HPGD inh)
CCCCn1c(SCN2C(=O)c3ccccc3C2=O)nc2cc(S(N)(=O)=O)ccc21	ALDH1A1 inh 28µM
CCN(CC)c1ccc(/C=N/Nc2ccccc2)c(O)c1	HPGD inh 28µM, ALDH1A1 inh 3.5µM
CC1(OC(=O)c2ccc(Cl)nc2)C(=O)C=C2C=C(c3ccc(C#N)cc3)OC=C2C1=O (centres undefined)	ALDH1A1 inh inconclusive (no result: PNC inhibitor)
Cn1ncc2c(=O)n(CC(=O)NC34CC5CC(CC(C5)C3)C4)cnc21	PNC inhibitor inconclusive
COc1cc(Cl)c(C)cc1NC(=O)CSc1cc(Cl)ccc1Cl	PNC inhibitor -119
COC(=O)NCc1cccc(CNC(=O)OC)c1	none
CCOC(=O)c1ccccc1NC1CC(=O)N(c2ccccc2C)C1=O (centres undefined)	HPGD inh inconclusive, ALDH1A1 inh inconclusive
CCn1cc(CNC(=O)CCc2nnc(CCC3CCCCC3)o2)cn1	none (no result: PNC inhibitor, HPGD inh)
C#Cc1cccc(NC(=O)c2ccc(Cl)cc2Cl)c1	none (no result: PNC inhibitor, HPGD inh)
Nc1c(-c2ccc(Cl)cc2)cnc2ncnn12	PNC inhibitor -109
Cc1cc(NC(c2cccnc2)c2ccc3cccnc3c2O)no1 (centres undefined)	none
O=c1c(Cl)c(Cl)cnn1-c1ccccc1	ALDH1A1 inh 12.6µM
COc1ccc(NC(=O)C2CCN(S(=O)(=O)c3ccc(Br)s3)CC2)cc1OC	none
O=C1ON=C(c2ccccc2)/C1=C/c1cccnc1	none (no result: PNC inhibitor, HPGD inh)
N[C@H](Cc1cnc[nH]1)C(=O)O	none (no result: PNC inhibitor)
CCn1nc(C)c([N+](=O)[O-])c1C(=O)NNC(=O)c1ccccc1Cl	none (no result: PNC inhibitor, HPGD inh)
CSc1nc(C)cc(Oc2ccccc2)n1	none (no result: PNC inhibitor, HPGD inh)
CCCOC(=O)CSc1nc(N)c(C#N)c(CC)c1C#N	ALDH1A1 inh inconclusive
CCOC(=O)c1cc(-c2nnc(-c3ccc(Oc4ccccc4)cc3)o2)c(C)nc1C	HPGD inh inconclusive, ALDH1A1 inh inconclusive
COc1ccc(Cl)cc1NC(=O)c1cc(-c2ccccc2O)n[nH]1	HPGD inh 1.4µM
Cc1ccc(CN2C(=O)CCC2C(=O)NCc2ccco2)cc1 (centres undefined)	none
Cc1ccc(/C=N/N2CCOCC2)s1	none (no result: PNC inhibitor, HPGD inh)
CC(C)CSc1ncnc2c1oc1nc3c(cc12)COC(C)(C)C3	PNC inhibitor inconclusive, ALDH1A1 inh inconclusive
CCCCn1nnnc1SCC(=O)c1ccc(C)c(C)c1	ALDH1A1 inh 7.94µM (no result: HPGD inh)
Cc1cc(C)cc(OC2CCCCC2NS(=O)(=O)c2ccccc2)c1 (centres undefined)	PNC inhibitor inconclusive, ALDH1A1 inh 13µM
O=c1c2ccccc2nc(SCc2ccncc2)n1CC1CCCO1 (centres undefined)	none (no result: PNC inhibitor, HPGD inh)
Cc1c(C#N)c(NC(=O)CCl)n(Cc2ccccc2)c1C	none (no result: PNC inhibitor, HPGD inh)
O=C(CSc1nnc(C2CC2)n1Cc1ccccc1)c1ccc(S(=O)(=O)N2CCOCC2)cc1	PNC inhibitor inconclusive, ALDH1A1 inh 11µM
O=C(CN1C(=O)c2ccccc2C1=O)NCC(=O)OCC(=O)c1cccc([N+](=O)[O-])c1	none (no result: PNC inhibitor, HPGD inh)
CC1CN(C(=O)c2ccc(COc3ccccc3Br)o2)CC(C)O1 (centres undefined)	none (no result: PNC inhibitor, HPGD inh)
CCC/C=C(\CCC)C(NS(=O)(=O)c1cccs1)c1ccc(C(=O)OC)cc1 (centres undefined)	none (no result: PNC inhibitor)
Cc1sc2ncnc(Oc3ccc(-n4ccnc4)cc3)c2c1C	none
Cc1cccc(NC(=O)CSc2nnc(CNC(=O)c3ccc(S(=O)(=O)N(C)C)cc3)n2-c2ccc(F)cc2)c1	ALDH1A1 inh inconclusive
CSCC[C@@H](N)C(=O)O	none (no result: PNC inhibitor, HPGD inh)
CC(=O)N1CCN(c2nnnn2-c2ccccc2)CC1	none
COc1ccccc1N1CCN(C(CNS(=O)(=O)c2ccccc2)c2cccnc2)CC1 (centres undefined)	ALDH1A1 inh 20µM
Cc1cccc(NC(=O)CSc2ccc(C(N)=O)cc2[N+](=O)[O-])c1C	none
C/C(CCN1CCCCc2nc(C)c(C)cc21)=N\OC[C@@H](C)[C@H](OCc1ccccc1)C(C)C	none (no result: PNC inhibitor, HPGD inh)
CN(C)/N=C/c1cc([N+](=O)[O-])ccc1O	none (no result: PNC inhibitor, HPGD inh)
Cc1ccc(C(=O)NC(=S)Nc2ccc3[nH]c(=O)[nH]c3c2)c(C)c1	none (no result: PNC inhibitor, HPGD inh)
O=C(Nc1c(C(=O)O)oc2ccc(Br)cc12)c1ccccc1	HPGD inh inconclusive, ALDH1A1 inh 28µM
Cc1ccc(S(=O)(=O)N2CCC(=O)N(CCOCc3cccc(C)c3)CC2)cc1	none
Cc1ccc2cc(CN(Cc3cccs3)Cc3nnnn3CC3CCCO3)c(=O)[nH]c2c1C (centres undefined)	HPGD inh inconclusive, ALDH1A1 inh inconclusive
CCONc1ncnc2nonc12	none
CCN(CC)c1cc(NCCO)c([N+](=O)[O-])c2nonc12	none (no result: PNC inhibitor, HPGD inh)
CCOC(=O)C(NC(=O)Nc1ccc(Cl)cn1)(Oc1ccccc1)C(F)(F)F (centres undefined)	none
CCCC(=O)Nc1sc(C)c(-c2ccc(OC)cc2)c1C#N	none
Cc1ccc(C(=O)Oc2ccc(-c3nccc(-c4ccccn4)n3)cc2)cc1	PNC inhibitor inconclusive
COc1ccc2c(c1)CCc1sc(NC(=O)c3ccco3)nc1-2	HPGD inh inconclusive, ALDH1A1 inh 22.4µM
CCCn1c(CNc2ccc(Br)cc2)nc2ccccc21	none
Cc1csc2c(SCC(=O)NNC(=O)C(Cl)Cl)ncnc12	ALDH1A1 inh 28.2µM (no result: PNC inhibitor, HPGD inh)
Cc1ccc(N=Nc2c(=O)[nH]n3c(=O)cc(C)[nH]c23)cc1	PNC inhibitor inconclusive, HPGD inh 20µM, ALDH1A1 inh inconclusive
O=S(=O)(NCCc1ccccc1F)c1cccc(S(=O)(=O)N2CCOCC2)c1	PNC inhibitor inconclusive, ALDH1A1 inh inconclusive
COC(=O)c1cc(CNC(=O)c2cccc(Cl)c2Cl)ccc1OC	HPGD inh inconclusive
Cc1ccc2c(c1C)NC(C(=O)O)C1CC=CC21 (centres undefined)	PNC inhibitor inconclusive, HPGD inh 10µM, ALDH1A1 inh 13µM
S=c1[nH]nc(-c2ccc3ccccc3n2)n1-c1ccc2ncccc2c1	HPGD inh 13µM
COc1ccc(OCc2nn3c(-c4ccco4)nnc3s2)cc1	PNC inhibitor inconclusive, ALDH1A1 inh 32µM (no result: HPGD inh)
O=C(c1cccc(-c2ccc(O)cc2)c1)N1CCN(c2ccc(F)cc2)CC1	none (no result: PNC inhibitor, HPGD inh)
